MazEF act = activators of E. coli MazEF toxin-antitoxin RNase; AID 504720; activation, % at 20 µM; FAM/BHQ RNA-DNA oligo cleavage fluorescence, 5 h; 350,000 tested, 0.32% active; P0AE70; in the data active means activation above about 50%
Target sequence (P0AE70 whole entry, looked up): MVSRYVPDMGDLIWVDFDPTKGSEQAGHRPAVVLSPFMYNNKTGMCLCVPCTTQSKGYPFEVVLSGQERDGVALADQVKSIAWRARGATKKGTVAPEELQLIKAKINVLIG
TcdB inh = TcdB glycohydrolase inhibition | P18177 | TcdB glycohydrolase enzymatic assay, plate reader | inhibition, % at 9.99 µM | 350,000 tested, 0.24% active; in the data active means inhibition above about 10%
FadD28 binding = inhibitors of Mycobacterium tuberculosis FadD28 bisubstrate binding | inhibition, % at 12.5 µM | AID 588549 | FadD28 bisubstrate probe binding, fluorescence polarization | 360,000 tested, 0.22% active; in the data active means inhibition above about 8.5%, passing the limit was not always enough
Y pestis TopoI = Y. pestis Topo-I inhibition via cleavage products | 360,000 tested, 0.064% active | Y. pestis Topo-I cleavage product accumulation, plate reader | activity, % at 10 µM | AID 504884; in the data active means activity above about 50%, passing the limit was not always enough
BioA inh = inhibitors of Mycobacterium tuberculosis BioA enzyme; 360,000 tested, 0.096% active; purified M. tuberculosis BioA enzyme, plate reader; inhibition, % at 9.99 µM; in the data active means inhibition above about 40%
VHR inh abs = blocks human VHR1 dual specificity phosphatase; AID 1654; P51452; 290,000 tested, 0.52% active; recombinant VHR phosphatase, pNPP absorbance; inhibition, % at 13.3 µM; in the data active means inhibition above about 50%
Target sequence (P51452 whole entry, looked up): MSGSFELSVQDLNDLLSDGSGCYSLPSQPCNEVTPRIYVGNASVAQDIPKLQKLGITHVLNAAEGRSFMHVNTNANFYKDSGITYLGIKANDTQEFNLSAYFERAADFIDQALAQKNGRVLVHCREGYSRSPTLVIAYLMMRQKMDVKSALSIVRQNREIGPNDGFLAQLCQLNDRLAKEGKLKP
Large screens that a line does not name were inactive. Rows were chosen to be rich in hits. Some 1% of all compounds tested hit in one or more screens of this group.

Cc1ccc(CNC(=O)C2CCC(CNS(=O)(=O)c3cccc4cccnc34)CC2)cc1 (stereo not given)	none
CC(C)C[C@@H]1NC(=O)[C@H]2C[C@@H](C(=O)NCc3ccc(F)cc3)[C@@H](c3cccc(OCCO)c3)N2C1=O	none (no result: MazEF act, FadD28 binding, Y pestis TopoI, VHR inh abs)
CCSc1nnc(NC(=O)C2CC2c2ccccc2)s1 (stereo not given)	TcdB inh 12 (no result: BioA inh)
CCS(=O)(=O)N1CCC2(CC1)CN(Cc1ccccc1)[C@@H](CO)c1c2c2ccc(OC)cc2n1C	none (no result: MazEF act, FadD28 binding, Y pestis TopoI, BioA inh, VHR inh abs)
C[C@@H]1CCCCO[C@@H](CN(C)C(=O)Cc2ccccc2)[C@@H](C)CN([C@@H](C)CO)C(=O)c2cc(NS(=O)(=O)c3cccs3)ccc2O1	none (no result: MazEF act, FadD28 binding, Y pestis TopoI, VHR inh abs)
C[C@@H]1CN([C@H](C)CO)C(=O)Cc2cc(NS(=O)(=O)c3cn(C)cn3)ccc2O[C@@H]1CN(C)Cc1ccc(C(=O)Nc2ccccc2N)cc1	none (no result: MazEF act, FadD28 binding, Y pestis TopoI, BioA inh, VHR inh abs)
CCCOc1ccc(NC(=O)CC2C(=O)N(C)C(=S)N2Cc2cccs2)cc1 (stereo not given)	MazEF act 97.0 (no result: TcdB inh)
CCNC(=O)C[C@H]1CC[C@@H]2[C@H](COc3ccc(NC(=O)c4ccc5c(c4)OCO5)cc3C(=O)N2C)O1	TcdB inh 12.8 (no result: MazEF act, FadD28 binding, Y pestis TopoI, VHR inh abs)
O=S(=O)(Nc1ccc2cn[nH]c2c1)c1ccc(C(F)(F)F)cc1	none (no result: VHR inh abs)
COc1ccccc1CN1C(=O)c2cccc3cccc(c23)C1=O	none (no result: TcdB inh)
Cc1cccc(Nc2nc(Cl)ncc2F)c1C	VHR inh abs 59.7
CC(C)C(=O)Nc1c(C(=O)N2CCN(c3ncccn3)CC2)oc2ccccc12	VHR inh abs 52.7
Cc1ccc(C2=C/C(=C/c3cccs3)C(=O)O2)cc1	MazEF act active (no result: TcdB inh)
CCOC(=O)c1ccc[n+](CC(=O)c2ccc(NC(=O)c3ccccc3)cc2)c1	TcdB inh 12
COc1ccc(C(=O)Nc2ccccc2C(=O)O)cc1Cl	TcdB inh 10.3 (no result: BioA inh)
CCCNC(=O)c1cc(Cl)c(NC(=O)C2=C(C)OCCS2)cc1OC	VHR inh abs 56.9 (no result: BioA inh)
C[C@H](CO)N1C[C@H](C)[C@@H](CN(C)C(=O)Nc2ccc3c(c2)OCO3)Oc2ccc(NC(=O)c3ccncc3)cc2CC1=O	none (no result: MazEF act, FadD28 binding, Y pestis TopoI, VHR inh abs)
O=C(Nc1ccccc1F)N1CC(=O)N2[C@@H](CO)[C@@H](c3ccc(C#Cc4ccccc4)cc3)[C@@H]2C1	none (no result: MazEF act, FadD28 binding, Y pestis TopoI, BioA inh, VHR inh abs)
CC(C)c1ccc(/C=N/NC(=O)c2cc(-c3cccc([N+](=O)[O-])c3)n[nH]2)cc1	none
OC[C@@H]1[C@H](c2ccc(C3=CCCC3)cc2)[C@H]2CN(CCC(F)(F)F)CCCCN12	none (no result: MazEF act, FadD28 binding, Y pestis TopoI, BioA inh, VHR inh abs)
Clc1ccc(-c2nnc3sc(-c4ccc(Br)o4)nn23)cc1	MazEF act active (no result: TcdB inh, BioA inh)
COc1cc(/C=C/C(=O)N2C(=O)c3cccc(N)c3C2=O)cc(OC)c1OC	VHR inh abs 55 (no result: BioA inh)
COc1cc(/C=C(/C#N)C(=O)NCc2ccccc2)cc(OC)c1OC	none
COc1ccc2c3c(n(C)c2c1)[C@@H](CO)N(Cc1ccccc1Cl)CC31CCN(C(C)=O)CC1	none (no result: MazEF act, FadD28 binding, Y pestis TopoI, BioA inh, VHR inh abs)
O=C(Nc1ccc(Cl)cc1)N1CCSC1=NCc1ccccc1	none (no result: BioA inh)
Cc1ccccc1CNS(=O)(=O)c1csc(C(N)=O)c1	VHR inh abs 55.5
CCNC(=O)C[C@H]1CC[C@H]2[C@H](COc3ccc(NC(=O)c4ccc5c(c4)OCO5)cc3C(=O)N2C)O1	none (no result: MazEF act, FadD28 binding, Y pestis TopoI, VHR inh abs)
O=C1Nc2ccccc2C1=Nc1ccccc1-c1ccccc1	TcdB inh 10 (no result: BioA inh, VHR inh abs)
COc1ccc(OC)c(-c2cc(C(=O)Nc3c(C)nn(Cc4ccccc4)c3C)no2)c1	none (no result: TcdB inh)
O=C(CNC(=O)c1cccc(F)c1)OCC(=O)N1CCCCC1	VHR inh abs 50.8 (no result: TcdB inh, BioA inh)
CCCC(=O)Nc1sc2c(c1C(=O)Nc1ccccn1)CCCC2	TcdB inh 12.0
O=C1COc2ccc(C(=O)COC(=O)CNS(=O)(=O)c3cccc(F)c3)cc2N1	TcdB inh 12 (no result: VHR inh abs)
O=C1NC(=Nc2ccccc2Cl)S/C1=C\c1cc([N+](=O)[O-])ccc1O	FadD28 binding 30.1
